Source: ChEMBL document CHEMBL3988442, “University of Dundee, Small-Polar-MMV Screening Library” (2021)
In all, about 48,000 compounds went through this assay and about 13,000 (27%) showed an effect of 50% or more. Some of the results follow.

System: Wolbachia pipientis
Assay: Anti-Wolbachia Cell-Based Screen
Assay type: functional
Set-up: scale not given: in the data most compounds retested in dose-response had high values
Conditions: 5 µM

| Compound | Percent Effect |
| --- | --- |
| CN(C)C(=O)N1CCn2nc(CNC(=O)CCC(F)(F)F)cc2C1 | -4.672% |
| Cc1ccnc(NS(=O)(=O)c2cc(C(N)=O)n(C)c2)c1 | 8.268% |
| CC(C)n1cnnc1Cn1c(=O)cnc2ccccc21 | -19.8% |
| CNC(=O)c1cccc(CN2CCC(N(C)Cc3nnc(C)o3)C2)c1 (configuration not stated) | 0.9226% |
| Cc1cnn(CC2CCCN2C(=O)Cc2c(C)noc2Cl)c1 (configuration not stated) | 116% |
| O=C1CCC2(CCN(CCSc3ccccc3)CC2)CN1CCCO | -17.17% |
| O=C(NCC1CC1)[C@H]1CC[C@@H]2[C@@H](CCN2Cc2nccs2)O1 | 114.7% |
| COCc1nnc(C(=O)N2CCC(N3CCCCC3)CC2)o1 | 90.19% |
| Cc1noc(C(C)N2CCN(CCN3CCCC3=O)CC2)n1 (configuration not stated) | 121% |
| CCNC(=O)NC1CCCN(c2ccc(C)cc2)C1=O (configuration not stated) | -8.82% |
| CCO[C@H]1CCN(S(=O)(=O)c2cn(C)cn2)[C@H]1Cc1ccccc1.O=C(O)C(F)(F)F | -2.456% |
| COc1cc(C(=O)NCc2cc(N3CCOCC3)ncn2)ccn1 | 5.956% |
| CC(C)(C)CN1CCOC[C@H]1c1nc(-c2cccc(F)c2)c[nH]1 | 4.483% |
| O=C(NCCCn1cncn1)NCC(c1ccco1)N1CCCCC1 (configuration not stated) | 9.107% |
| CC(=O)Nc1ccc(Oc2ccc(CN3CCCC3)cc2F)cc1 | 96.27% |
| CN(Cc1ccc([S+](C)[O-])cc1)c1ccccn1 (configuration not stated) | -21.98% |
| Cc1noc(C)c1CN(C)C(=O)NC(C)Cc1ccco1 (configuration not stated) | 8.322% |
| Cc1nnsc1CN1C[C@H]2CC[C@@H]1CN(Cc1ccccc1)C2 | 2.749% |
| CC(=O)c1ccc(N2CCN(C(=O)NCc3cc[nH]n3)CC2)cc1 | 106.6% |
| Cc1nn(C)cc1-c1cc(C(=O)NCC(C)(C)c2ccc(F)cc2)n[nH]1 | 130.7% |
| COc1ccccc1CNC(Cn1cncn1)c1ccccc1 (configuration not stated) | -4.346% |
| O=C(c1cc2cccc(F)c2[nH]1)N1C[C@@H](O)[C@H](N2CCOCC2)C1 | 110.4% |

| Compound | Percent Effect |
| --- | --- |
| Cc1ncc(CNC(=O)Cc2ccsc2)c(C2CCCN2C)n1 (configuration not stated) | 124.7% |
| Cc1csc(S(=O)(=O)N2CCN(C)C3(CCC(=O)N(C)CC3)C2)c1 (configuration not stated) | -20.06% |
| CC(C)COCC1CN(Cc2ccoc2)Cc2ncn(C)c21 (configuration not stated) | 128.9% |
| CCc1nc(N)nc(N2CCCC3(CN(C)C(=O)O3)C2)c1C (configuration not stated) | -2.167% |
| CC(=O)Nc1ccc(CN2CCc3[nH]cnc3C2c2ccc(C)o2)cc1 (configuration not stated) | -0.8872% |
| Cc1cnccc1NCCn1ccnc1C1CCOC1 (configuration not stated) | -4.825% |
| O=C(NCc1cccnc1N1CCCC(O)C1)c1ccc2[nH]nnc2c1 (configuration not stated) | 86.94% |
| O=C(CSC1=NS(=O)(=O)c2cc(Cl)ccc2N1)c1ccccc1 | 112.7% |
| CNc1cc(C2CCN2c2ncccn2)nc(C)n1 (configuration not stated) | 95.15% |
| CC(C)=CCC1(C(=O)O)CCCN(c2cc(N)ncn2)C1 (configuration not stated) | -4.514% |
| CCn1/c(=N/C(=O)CSCC(=O)Nc2nccs2)sc2ccccc21 | 6.405% |
| Cc1ccc(NC(=O)CN(C)C(=O)c2ccc(-n3cccc3)nc2)nc1 | -2.8% |
| CCN1CCN(c2ncc(-c3cc(C)no3)c(-c3ccoc3C)n2)CC1 | -0.7712% |
| CC(=O)N1CCCC(c2nc(-c3ccccc3)c[nH]2)C1 (configuration not stated) | -5.299% |
| O=S(=O)(NCC1(O)CCOc2ccccc21)c1ccccc1F (configuration not stated) | 0% |
| O=C(O)C(F)(F)F.O=C(c1ccsc1)N1CCO[C@@H]2CN(Cc3nccs3)C[C@@H]2C1 | 102% |
| CN(C)CCCNC(=O)c1ccccc1NC(=O)c1ccccc1Cl | 105.1% |
| COCCNc1ccccc1CNC(=O)NCc1ccc(C)s1 | -4.597% |
| CCN(CCS(=O)(=O)CC)CC1CCCO1 (configuration not stated) | 2.463% |
| Cc1nc2cc(=O)[nH]n2c(C)c1CC(=O)Nc1cn[nH]c1 | -20.81% |
| COc1cc(C)nc(N2CCN(C(C)c3nc(C4CC4)no3)CC2)n1 (configuration not stated) | 4.237% |
| CCc1nc(C)c([C@H]2CN(C)C[C@@H]2C(=O)Nc2ccc(OC)cc2)[nH]1 | 7.798% |

| Compound | Percent Effect |
| --- | --- |
| Cc1ccc(-c2nnc(C(C)NCCn3cc(C)cn3)o2)cc1 (configuration not stated) | 8.064% |
| Cc1cc2[nH]c(CN3CCOC(C(F)(F)F)C3)cc(=O)n2n1 (configuration not stated) | -6.733% |
| CC(C#N)CN(C)C(=O)CCNC(=O)OCC(F)(F)F (configuration not stated) | 112.9% |
| Brc1ccc(CNCc2nnc3n2CCC3)s1.Cl | 7.308% |
| CC(NC(=O)NCCCO)c1ccc(-c2ccncc2)cc1 (configuration not stated) | 6.546% |
| O=C(CCC(=O)c1cccs1)NC1(C(=O)NCC2CC2)CCCC1 | 1.426% |
| CC1COc2ccccc2N1C(=O)c1ccnc(-n2cncn2)c1 (configuration not stated) | -16.23% |
| CSCCC(Nc1nc(C)cc(C)n1)C(=O)NC1CC1 (configuration not stated) | 102.4% |
| CC(C)Cc1noc(CN2CCOCC2C)n1 (configuration not stated) | 87.61% |
| CN1CC(=O)N(c2ccccc2)CC12CCN(S(C)(=O)=O)C2.O=C(O)C(F)(F)F (configuration not stated) | 10.77% |
| O=C(O)C(F)(F)F.O=C(c1ccccc1)N1CCO[C@@H]2CN(c3ncccn3)C[C@@H]2C1 | 5.105% |
| CC(=O)N1C[C@@H]2C(=O)N(C)C3(CCN(C(=O)C(C)C)CC3)[C@@H]2C1 | -11.94% |
| CC(=O)N1CCC(NC(=O)c2cc(Cl)ccc2-n2cnnn2)CC1 | 22.58% |
| COCc1ccc(C(=O)N2CCCN(C(=O)OCC(C)C)CC2)cc1 | 6.896% |
| CN(Cc1ccc(O)cc1)C(=O)NCc1nnc2n1CCCCC2 | 89.08% |
| O=C(c1ccc(=O)[nH]c1)N1C[C@@H]2CC[C@H](C1)N(Cc1ccccc1)C2 | 87.59% |
| CNc1cc2c(nn1)CCN(C(=O)C1CCCc3ccccc31)C2 (configuration not stated) | -4.064% |
| CC(OCC1CC1)C(=O)NCc1cccc(CN2CCN(C)CC2)c1 (configuration not stated) | 14.4% |
| CCC(C)NC(=O)c1ccc(NC(=O)CCc2ccncc2)c(C)c1 (configuration not stated) | -8.958% |
| CS(=O)(=O)NCC1CCCCN1C(=O)c1csc(-c2ccsc2)n1 (configuration not stated) | 11.05% |
| NCC1CCN(C2CCN(c3ccc(-c4ccco4)cc3)CC2)C1 (configuration not stated) | -12.7% |
| COCCNc1ncc(-c2cccc(F)c2)c(-c2nccn2C)n1 | 111.1% |

| Compound | Percent Effect |
| --- | --- |
| O=C(CCS(=O)(=O)C1CCCC1)N1CCCC(n2ccnc2)C1 (configuration not stated) | 7.067% |
| COC(=O)c1cc(NS(=O)(=O)c2cn(C)cn2)c(F)cc1F | -3.496% |
| Cc1ccc(C(=O)N2CCN(c3ccnc4ccsc34)CC2)o1 | 5.784% |
| Cc1ccc(NC2CCN(C(=O)c3ccc(Cl)o3)CC2)nn1 | -2.526% |
| O=C(O)C(F)(F)F.O=C([C@@H]1CN(Cc2nccs2)C[C@H]2OCC[C@H]21)N1CCOCC1 | -26.11% |
| Cc1ccc(N2CCCC(N3CCN(CC(F)F)CC3)C2=O)cc1 (configuration not stated) | -21.44% |
| Cc1cc(I)cnc1NC(=O)C(C)(C)C | -4.531% |
| CCN(CC(=O)NC)S(=O)(=O)N1CCCCC1 | 6.131% |
| COc1ccc(CCC2CCCN(CC(=O)O)C2)cc1 (configuration not stated) | 116.8% |
| CSCC(=O)N1CCN(CC(O)C(C)(C)C)CC1 (configuration not stated) | -10.26% |
| CCN1CCCC1CN(Cc1ccon1)CC1CCN(CCOC)CC1 (configuration not stated) | 1.475% |
| Cc1cc(C)nc(N2CCC(OCCN3CCCCC3)C2)n1 (configuration not stated) | 5.961% |
| CC(C)NC(=O)NCc1cc(-c2ccco2)n(CC(F)(F)F)n1 | 112.4% |
| CCc1ccc(C(=O)N2CCCC(n3cncn3)C2)o1 (configuration not stated) | -14.61% |
| N#Cc1cccc(N2CCC(CO)(CCOc3ccccc3)CC2)n1 | -8.445% |
| Cc1nc2ccccc2c(=O)n1CCC(=O)N1CCNC(=O)C1 | -8.423% |
| Cc1nc([C@@H]2C[C@@H]3CCN(C(=O)Cc4ccsc4)C[C@H]3O2)no1 | -14.45% |
| Cc1cc(C(C)NC(=O)c2ccc(O)nc2)c(C)o1 (configuration not stated) | 2.609% |
| CN(C)CCn1c2c(ccc1=O)CC(NC(=O)c1ccsc1)CC2.O=C(O)C(F)(F)F (configuration not stated) | 112.1% |
| Cc1ccc2nc3n(c2c1)[C@@H](CNCc1nccs1)COC3 | -1.407% |
| Cc1nc([C@H]2C[C@H]3CN(C(=O)c4ccoc4C)CC[C@@H]3O2)no1 | -4.157% |
| CN(C)C(=O)COCc1nn(C)c2c1CCN(Cc1ccco1)C2.O=C(O)C(F)(F)F | -2.792% |

| Compound | Percent Effect |
| --- | --- |
| Cc1ccc(NC(=O)C2CCc3ccccc3N2)cc1 (configuration not stated) | -1.128% |
| CCCc1nc(CNC(=O)Cc2csc(C)n2)cs1 | -2.31% |
| CC(NC(=O)NCc1cccnc1N1CCCCC1)c1nccs1 (configuration not stated) | -5.623% |
| Cc1cccnc1CN1CCN(C(=O)CCn2ccc(=O)[nH]c2=O)CC1 | -10.51% |
| CCOC(=O)C1CCN(C(=O)CN2CCCC2c2ccsc2)CC1 (configuration not stated) | 0.9272% |
| CCN1CCN(CCNC(=O)c2sc(C)nc2C)CC1 | 76.69% |
| CCCc1nnc(NC2CCN(C3CCSCC3)CC2)o1 | -8.087% |
| CC1CN(C(=O)CN(Cc2ccccc2Cl)C2CCCC2)CCO1 (configuration not stated) | 167.1% |
| Cc1cccc(-c2nc(CNC3CCc4ncnn4C3)no2)c1 (configuration not stated) | 121.2% |
| Cc1cc(C)n(-c2ccc(C(C)NS(=O)(=O)CCCS(C)(=O)=O)cc2)n1 (configuration not stated) | 5.826% |
| Cc1cnc(CN(C)C2CCN(CC(=O)N(C)c3nccs3)C2)o1 (configuration not stated) | -8.119% |
| CN(C)CCCC(=O)NC1CC(C)(C)Cc2nc(C(C)(C)C)ncc21 (configuration not stated) | 112.6% |
| Cn1ncc2c(=O)[nH]c(CN3CCCC3CC3CCCCC3)nc21 (configuration not stated) | -0.1708% |
| CCc1cnc(CNC(=O)N2CCCC(C(=O)NC)C2)s1 (configuration not stated) | -0.4435% |
| CC(C)n1cnc2c(-c3cccnc3)nc(C3CCNCC3)cc21.Cl.Cl | -47.69% |
| O=C(CN1CCc2cncnc2C1)N1CCc2sccc2C1 | -26.01% |
| CCOCC(=O)Nc1cc(-c2cccc(F)c2F)n[nH]1 | 91.5% |
| CCC1CCCCCN1C(=O)c1ccc(N2CCC(O)CC2)cc1 (configuration not stated) | 94.71% |
| CC(=O)N1CC(=O)N(c2cnn(C)c2)CC12CCN(Cc1ccoc1)C2 (configuration not stated) | -11.13% |
